From the supplement of paper PMC11417369
± gives the standard deviation of the averaged measurements. The full ranking holds about 25,000 sequences; the median of “ln(normalized median fluorescence intensity)” is about 8.6, and the highest 2% start at about 10. The entries come from a sample that favours the highest values as a whole.

test system: PfAP2-EXP AP2 domain (GST-tagged); assay: gcPBM binding intensity (ln(normalized median fluorescence intensity)); higher = stronger DNA binding
In short: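 Using an Agilent 4 × 180k array, primer-extended double-stranded 36-bp intergenic genomic probes and negative controls were exposed for 1 h to GST-fused P. falciparum DNA-binding domains expressed in E. coli. Binding was carried out in 1× PBS with 1% milk, 0.2 mg/ml BSA, 0.5% salmon testes DNA and 0.03% Triton X-100, and protein was detected with Alexa488 anti-GST antibody and a 488 nm scan. Binding intensity is the highest Masliner-normalised natural-log median intensity across replicate spots of either probe orientation.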

Sequence	gcPBM binding intensity (ln)
TTAGATATAATATATACACACCAACGAACGAAGAAA [CACACA_site4763]	9.12 ± 0.54
ATAATATAAATATGCACACAAATTATTACCCAAAAA [CACACA_site2524]	8.56 ± 0.2
CAATTATTGTAATGCATGCACTGAATATAAAAAGAA	10.3 ± 0.23
TAAAGAAATAAATACATACACACATATATATATATA [CACACA_site3363]	10.2 ± 0.5
CACAAATATATACATACACACATATATACACATATA [CACACA_site8024]	8.47 ± 0.34
TATGTGCCAAAACACACACACATATATATATATATA [CACACA_site469]	10.2 ± 0.11
AAGGATCACCCACAAACACACATATATATATATATA [CACACA_site559]	10.4 ± 0.16
TCAAAGCACAGATACACACACATATATATATATATA [CACACA_site287]	10 ± 0.42
TTTCATTAATCTAATAGTACAGAAAATTGAGAAAAA [XGTACX_site8395]	8.72 ± 0.34
TTTTGTGATCTTACCACCTTTCATAATATTAATAAA [GTGCAC_negctrl_site360]	8.61 ± 0.31
TTAAAAAAAATATAATGTACTTGTAGAATTATATTT [XGTACX_site6220]	8.09 ± 0.26
ATATATATATATAATAGTACATATATTTTGAAAGAT [XGTACX_site5800]	9.75 ± 0.27
AAAAATAAAAGGTGTGCACACAAAAATATATATATA [CACACA_site8507]	9.74
TTATATAACACGGGGAGGACACAAGAAATAAAGAGC [XGTACX_site2148]	9.13 ± 0.29
TTTCTATTACGAACGTGTACATACATTATTCTTAAA [XGTACX_site5816]	8.88 ± 0.26
GAAGACAATTATATGTGTACATATATATACATATAT [XGTACX_site4630]	8.44 ± 0.25
TTTATTCTCAAACACACACACATATATATATATATA [CACACA_site2895]	10.2 ± 0.51
ATAAGTAATATAATATGTACATATATATATATATAT [XGTACX_site3818]	10.2 ± 0.37
AATATGTCTATATTTTTTATATGGAAATATTATAAA [GTGCAC_negctrl_site700]	7.92 ± 0.39
TTATTATTATTACTAGTGCATTAATTATATATGTAA	8.72 ± 0.13
ATAATAAAAAAAAATGCACACATATATATATATATA [CACACA_site8766]	10.3 ± 0.34
ATATATATATATATATGTACACATATTATAAAAAAA [XGTACX_site8644]	10.2 ± 0.32
AAAGTAAAAGAAAGCACACACACATGGATTTATGTA [CACACA_site5997]	8.53 ± 0.49
TATAAACGTATAATATGTACACACACATATATACAA [XGTACX_site1686]	8.43 ± 0.32
ATATATTTTATATGTGTGCACTATATATATATATAT	10.3 ± 0.18

Sequence	gcPBM binding intensity (ln)
AAAAAAAAAAAAAAAAGTACATATATTATATATATA [XGTACX_site2983]	8.9 ± 0.099
TTGGTGATATTTTTCTCACACATTTACCAGAGATGT [CACACA_site4684]	8.44 ± 0.37
TAAATATGTATAAATTGTACAAAATATATGAATAGT [XGTACX_site5659]	8.94 ± 0.29
AACATTATAAGACACACACACACATATATAAATATA [CACACA_site6622]	8.65 ± 0.58
TATTTATATAGACACACACACATATATTTATATTTT [CACACA_site7240]	8.52 ± 0.45
TTTTTTTTGTGTATTTGTACATAATATATATATATA [XGTACX_site7092]	9.68 ± 0.19
AGGGGAAATAAAATATAAATTATCATATATATATAT [XGTACX_negctrl_site366]	9.94 ± 0.21
TTCTTTTTAATTAATACACACACACCCATATATATA [CACACA_site8719]	8.83 ± 0.42
TATATATATATATATTGTACATATTGTATATATTGT [XGTACX_site3212]	9.98 ± 0.21
AATAATAAAAAAAGTGCACACACATAATATATATAT [CACACA_site9100]	9.47 ± 0.099
CATACATATATTATTGCACACATATAAAATACCCCC [CACACA_site9292]	10.2 ± 0.33
ATAATATATATATATAGTACATATATATAATATTCT [XGTACX_site2445]	8.2 ± 0.24
ATAAATATGGAGCACACACACATAAACATACATATA [CACACA_site421]	8.84 ± 0.67
ACCATACATACATACACACACACACGCATATTTATA [CACACA_site7386]	9.05 ± 0.6
TATATATATAAACACACACACACATATATATATATT [CACACA_site8814]	9.02 ± 0.23
GTGAGTGAAATATGCAAACACACACCCGAAAAATGT [CACACA_site3197]	8.7 ± 0.57
AAAATAAATATAAAATGTACTTATATATATATATAT [XGTACX_site7803]	9.97 ± 0.47
ACAAAATAAAACATCTGTACATATTATTATTATAAG [XGTACX_site4802]	8.34 ± 0.35
ATAAATAAAACAACAGTGCAATAAAATTAGTTGAGG	9.035 ± 0.021
AGTTGGATACGAAGATGTACAATAATAATAATTAAG [XGTACX_site3561]	8.9 ± 0.35
TAAGGTAGTTCTGTATCACACACATATATATATATA [CACACA_site8693]	10.1 ± 0.26
AAAAAAAAAAAACACACACACACACCCATACATACA [CACACA_site707]	8.65 ± 0.56
ACCTAATTTTTATATTGTACATAATATAATATATAT [XGTACX_site1715]	8.66 ± 0.3
TAGATACATACACGCACACACATATATATATATATA [CACACA_site12]	10.2 ± 0.29
TATAATATAAGGATCACACACAAACACCCATATATA [CACACA_site4468]	8.74 ± 0.52

Sequence	gcPBM binding intensity (ln)
TTGTGTTCTTATTTTTACACCGAAAAATATTAAAAG [CACACA_negctrl_site535]	8.55 ± 0.29
TATACATATATTATATGTACATATATATATAATATA [XGTACX_site2942]	8.29 ± 0.28
CAAAATATTTAAAAAAGTACTTAAAATAAATTCAAA [XGTACX_site6866]	8.48 ± 0.38
TTTTATAAAGAACACAGACACACAAAGAAAGAACCA [CACACA_site4174]	9.02 ± 0.6
GATTATTTTATAAGTACACACATTTATATATAATAA [CACACA_site2573]	8.41 ± 0.33
AAATATATAAAATATACACACAGTAATATATATATA [CACACA_site1385]	9.52 ± 0.35
TACAAAAGCGATACGGCACACATTTCCTGTTTAAAT [CACACA_site2746]	8.74 ± 0.33
ACTTTACAATATATATGTACATATTAATAAACATAT [XGTACX_site3689]	8.74 ± 0.42
ATATAAAAATTAAAATGTACATATCTTATTATAATA [XGTACX_site983]	8.32 ± 0.34
TATTAAATATTGTAATGTACATATATAATATAATAT [XGTACX_site1809]	8.53 ± 0.17
TCGTCACTTTAATATTGTACATATATATATATATAT [XGTACX_site8046]	10.3 ± 0.13
TACATCTTACTACTTATAATATAATATAGTATGAAT [TGCATGCA_negctrl_site8]	8.21 ± 0.43
ATTTTAGGAAAAAAAAGTACATATAATTTTTTATAT [XGTACX_site6954]	8.19 ± 0.31
TCTCTAACTTTTAATACACACAAATAAATAAATAAA [CACACA_site6245]	8.47 ± 0.35
ACTAGTAAATTTATATGTACATATATATATATATAG [XGTACX_site2502]	8.68 ± 0.24
TATATATATATATATACACACACACTAATAAAAAAA [CACACA_site8426]	10.2 ± 0.21
GTTTTTTTTATATATTGTACAAATAATATATTATAT [XGTACX_site29]	9.02 ± 0.37
TATATATAAAACATATGTACATATATATATATATAT [XGTACX_site419]	10.2 ± 0.24
AACACTTCTTATTTATGTACTTAATTCCCAACGGAA [XGTACX_site4818]	8.87 ± 0.46
AAATTAATATAAATATGTACATAAATAATAAAATAT [XGTACX_site6131]	8.71 ± 0.5
TATGCATATACACAAGCACACATATATATATATATA [CACACA_site8266]	10.1 ± 0.32
AATTAAAAAATTATCACACATATATATATATATATA [CACACA_site5789]	10.3 ± 0.52
AATATATTCCACATGTGTACATATATATATATATAT [XGTACX_site8006]	10.3 ± 0.24
ATATATATATATATATGTACACATAAAAAGAAAGAA [XGTACX_site1603]	10.2 ± 0.21
ACATATTATATATGTGTGCACATATATATATATTTA [GTGCAC_site9591]	8.47 ± 0.13

Sequence	gcPBM binding intensity (ln)
TGTTAATTAAAGGACTGTACACTAATAATTCTATAA [XGTACX_site5195]	8.5 ± 0.34
CTAAACCTTTTGAGCACACATATATATATATATATA [CACACA_site1782]	10.4 ± 0.16
AAAAAATGGCTAGTTTGTACACAAAAGTTATTGCAT [XGTACX_site5381]	8.43 ± 0.33
TGTATGTATAATTGAGTGCACAGAAAAAAAAAAGAA	9.6 ± 0.17
ATACATTCTAATACGTGTACATATATATATATATAT [XGTACX_site1881]	10.2 ± 0.28
TATATATATATATATGTACACACATATATACCTTTC [CACACA_site8854]	10.2 ± 0.26
ACACACATATATACATGTACATATATATATATATAT [XGTACX_site451]	10.1 ± 0.3
CATATACACCAACACACACACACACCCACAAAAAAA [CACACA_site496]	8.53 ± 0.4
AGATATATTTTTTAAATTTAAAAATTATAAAATTTA [CACACA_negctrl_site533]	8.07 ± 0.42
GTATTTTTAAATGACACACACATATATAAATATGTA [CACACA_site6880]	8.38 ± 0.31
GTTATACATTTGAAAAGTACTCATGATTTTTTTTTT [XGTACX_site8177]	8.75 ± 0.45
AATTTATATGTTTTGTGTACACAATTTATTAAATTA [XGTACX_site6448]	9.03 ± 0.29
ATATATTATATAAAGTGTACAAAAAAAATATATAAA [XGTACX_site8065]	8.91 ± 0.41
CACAAAAATAGACACACACACATATAAATAAATATA [CACACA_site6598]	8.62 ± 0.47
TATATATATAATATATGTACATATTAATTATGTATA [XGTACX_site5366]	8.79 ± 0.13
ATAAAAAAAAGACACACACACATATATATATATATA [CACACA_site3073]	10 ± 0.33
TAACAAGGTTTATATGCATGCAAACATAACCAAAAA [TGCATGCA_site824]	9.96 ± 0.23
CATTATTATTAACATACACACGTGTTAAATACACCC [CACACA_site6118]	8.91 ± 0.6
AATAAAAATAAAAGCACACATAAATATATATATATT [CACACA_site1441]	8.66 ± 0.39
ATTGTGGATATTCTTACACACAAATTTATATATAAA [CACACA_site2601]	8.37 ± 0.49
TGAATACTTATGTTCGCACACATGCAAATTAAAAAA [CACACA_site4048]	8.62 ± 0.22
CAGACATATTAAAAGAGTACATATATATATATATAT [XGTACX_site1158]	10.3 ± 0.28
